SMN2 splice up – qHTS Assay for Enhancers of SMN2 Splice Variant Expression | HEK293 SMN2-luciferase splicing reporter, luminescence, 30-36 h | Potency, µM (titrated, usually from 46.1 µM), without a hit: at the highest dose activity change, positive = activation, usual class: activators | 210,000 tested, 2.8% active; further: % of control where 0% means no effect; nearly all actives have a fitted effect of over 55% in size
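HEK293 cells carry an SMN2 minigene-luciferase reporter in which exon 7 inclusion puts luciferase in frame. Cells were seeded at 2000 cells/well, attached for 10-12 hours, then exposed to compounds for 30-36 hours at 37C before ONE-Glo luminescence.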
Rab9 prom act – qHTS Assay for Rab9 Promoter Activators; Huh7 Rab9 promoter-luciferase reporter, luminescence, 24 h; Potency, µM (titrated, usually from 9.22 µM), for inactives: top-dose activation, negative = inhibition, most hits filed as activators; 320,000 tested, 2.8% active; AID 485297, 2010; further: % of control where 0% means no effect; nearly all actives have a fitted effect of over 60% in size
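Rab9 promoter-driven luciferase in stably transfected Huh7 cells; 1500 cells/well rested 2 h, exposed to compound in DMSO for 24 h at 37 °C, 5% CO2. Luminescence read 10 min after adding luciferase reagent at ambient temperature.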
NPC1 prom act – qHTS Assay for NPC1 Promoter Activators. Huh7 NPC1 promoter luciferase reporter, 24 h. Potency, µM (titrated, usually from 9.22 µM), for the others: at the highest dose activation, actives largely listed as activators. 320,000 tested, 2.4% active; further: % of control where 0% means no effect; nearly all actives have a fitted effect of over 60% in size
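Huh7 cells stably carrying NPC1 promoter–luciferase, plated in Opti-MEM with 10% FBS for 2 h, were exposed to compound in DMSO for 24 h at 37 °C; luciferase reagent was added for 10 min and luminescence read.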
ELG1 genotoxic – qHTS screen for small molecules that induce genotoxicity in human embryonic kidney (HEK293T) cells expressing luciferase-tagged ELG1 | HEK293T ELG1-luciferase reporter, luminescence, 16 h | Potency, µM (top dose mostly 46 µM), inactives show top-dose activity change, positive = activation, usual class: activators | 330,000 tested, 1.3% active | AID 504466, 2011; further: % of control where 0% means no effect; nearly all actives have a fitted effect of over 60% in size
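Reporter readout depends on ELG1 protein level, which increases with genetic stress. After 16 hr compound exposure at 37 °C, luciferase activity was quantified using ONE-Glo.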
KinaseGlo FLuc – Counterscreen for Luciferase (Kinase-Glo TM) Inhibition; Potency, µM (top dose mostly 38.3 µM), for the others: at the highest dose activity change, negative = inhibition, usual class: inhibitors; Luciferin 4-monooxygenase (Photuris pensylvanica), Q27757; Kinase-Glo luciferase, ATP luminescence, 8 min; AID 1379, 2008; 200,000 tested, 0.28% active; further: on the % scale 0 is the no-effect control and ±100 the full control effect; nearly all actives have a fitted effect of over 60% in size
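Recombinant Kinase-Glo luciferase, 10 uM ATP (linear range), luciferin; imidazole pH 7.2 / KCl / MgCl2 / Tween / BSA buffer; 8 min RT; luminescence.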
FLuc counter – qHTS profiling assay for firefly luciferase inhibitor/activator using purifed enzyme and Km concentrations of substrates (counterscreen for miR-21 project) | Luciferin 4-monooxygenase (Photinus pyralis), P08659 | purified FLuc, Km substrates, luminescence inhibition | Potency, µM (highest dose often 57.5 µM), for inactives: at the highest dose activity change, negative = inhibition, usual class: inhibitors | 360,000 tested, 6.9% active | AID 588342, 2011;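 further: plate controls were vehicle for no effect and reference inhibitor for full effect; nearly all actives have a fitted effect of over 55% in size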
Target sequence (P08659 whole entry, looked up): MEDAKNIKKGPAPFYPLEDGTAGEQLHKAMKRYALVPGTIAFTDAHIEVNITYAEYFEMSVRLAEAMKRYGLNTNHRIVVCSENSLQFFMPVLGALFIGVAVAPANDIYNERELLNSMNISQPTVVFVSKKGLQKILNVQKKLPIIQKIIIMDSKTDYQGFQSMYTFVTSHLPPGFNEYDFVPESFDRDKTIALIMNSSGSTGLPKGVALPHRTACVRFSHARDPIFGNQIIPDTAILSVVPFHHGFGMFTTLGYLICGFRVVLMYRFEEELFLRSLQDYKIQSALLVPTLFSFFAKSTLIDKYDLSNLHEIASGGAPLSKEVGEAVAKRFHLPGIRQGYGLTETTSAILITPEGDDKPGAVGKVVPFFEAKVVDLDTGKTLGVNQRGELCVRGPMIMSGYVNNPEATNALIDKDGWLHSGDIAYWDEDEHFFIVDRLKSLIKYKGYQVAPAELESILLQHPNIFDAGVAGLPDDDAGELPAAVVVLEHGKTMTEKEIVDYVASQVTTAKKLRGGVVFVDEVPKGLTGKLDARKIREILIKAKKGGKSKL
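Purified P. pyralis luciferase (10nM final) with 10uM D-luciferin and 10uM ATP (Km levels) in 50mM Tris acetate pH 7.5, 10mM Mg acetate, 0.01% Tween-20, 0.05% BSA; qHTS 6-point titration, ~60 µM downward; luminescence read.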
The depositor's hits bear a star; [ ] = remark or other dose. Sampled rows, rich in hits. Any-hit rate of the full collection: about 7.3%. The call rests on the fitted dose curve; in most records, active means well fitted curve in the direction sought with a large enough effect; inconclusive means small, poorly fitted or top-dose-only effect, or another doubt; inactive means no such curve, though single readings can be large; an effect the other way counts as inactive or inconclusive. Potency means the concentration at half of the fitted maximal effect.

Screening CC1(OC(=O)c2ccc(Cl)nc2)C(=O)C=c2cc(-c3ccsc3)ncc2=C1OC(=O)C1CCCC1 (centres undefined) returned SMN2 splice up -1%[9.22 µM] and KinaseGlo FLuc -5%[7.66 µM].
O=C(Cc1cccs1)Nc1nnc(SCc2ccc(Br)cc2)s1 was read as SMN2 splice up -3%, Rab9 prom act -1%, NPC1 prom act -1%, ELG1 genotoxic 3%, KinaseGlo FLuc 1% and FLuc counter 17µM*.
COc1ccc(C2=NCN(c3ccc(C)cc3)C(=S)N2)cc1 was read as SMN2 splice up inconclusive, Rab9 prom act 2.8µM*, NPC1 prom act inconclusive, ELG1 genotoxic 16µM*, KinaseGlo FLuc -6% and FLuc counter 12µM*.
Screening COc1ccc(NC(=O)c2cc(C(C)C)on2)cc1OC returned SMN2 splice up 6%, Rab9 prom act 22%, NPC1 prom act 29%, ELG1 genotoxic inconclusive, KinaseGlo FLuc -2% and FLuc counter inconclusive.
For COc1ccc(OCCSc2ncn[nH]2)cc1 the results were Rab9 prom act inconclusive, NPC1 prom act inconclusive, ELG1 genotoxic 13%, KinaseGlo FLuc -4% and FLuc counter 13µM*.
For COCC(=O)Nc1c(C(=O)Nc2cccc(OC)c2)oc2ccccc12 the results were SMN2 splice up 11µM*, Rab9 prom act 3.5µM*, NPC1 prom act 3.5µM*, ELG1 genotoxic inconclusive, KinaseGlo FLuc -4% and FLuc counter 0%.
CCC(=O)NNc1ncnc2c1cnn2-c1ccc(C)c(Cl)c1 was read as FLuc counter 21µM*.
Screening COC(=O)CN1C(=O)C(C)(C)c2cc(S(=O)(=O)NCc3ccc(Cl)cc3)ccc21 returned FLuc counter -2%.
`OCc1cn(-c2ccccc2)nc1-c1ccc2c(c1)OCCO2` gave SMN2 splice up -26%, Rab9 prom act inconclusive, NPC1 prom act inconclusive, ELG1 genotoxic 5%, KinaseGlo FLuc -1% and FLuc counter 21µM*.
For COc1ccc(C2CC(=O)c3cc(-c4nc(-c5cccc([N+](=O)[O-])c5)cs4)c(=O)n(-c4ccc(C)c(C)c4)c3C2)cc1 (centres undefined) the results were SMN2 splice up -11% and FLuc counter -3%.
Screening CC(=O)Nc1ccc(/C=N/N2CCCCC2)cc1 returned SMN2 splice up 14µM*, Rab9 prom act 4.5µM*, NPC1 prom act 3.2µM*, ELG1 genotoxic inconclusive, KinaseGlo FLuc -3% and FLuc counter 27µM*.
CCOC(=O)N1CCC(N2C(=O)c3ccccc3C2Nc2ccc3c(c2)OCCO3)CC1 (centres undefined) was read as SMN2 splice up -25%, Rab9 prom act 11%, NPC1 prom act 1%, ELG1 genotoxic inconclusive, KinaseGlo FLuc -6% and FLuc counter 21µM*.
`O=C(Nc1ccc2sccc2c1)c1cccc(N2C(=O)CCC2=O)c1` gave SMN2 splice up 19%, Rab9 prom act 4µM*, NPC1 prom act inconclusive, ELG1 genotoxic 18µM*, KinaseGlo FLuc 0% and FLuc counter 8.5µM*.
Screening COc1cc(NC(=O)CSc2cc(=O)n(C)c3ccccc23)cc(OC)c1OC returned SMN2 splice up -4% and FLuc counter -8%.
Cn1cc(Cl)c(-c2nc3ccccc3[nH]2)n1 was read as SMN2 splice up 16µM*, Rab9 prom act 3.5µM*, NPC1 prom act 2.5µM*, ELG1 genotoxic 10µM*, KinaseGlo FLuc -11% and FLuc counter 17µM*.
Screening O=C(Cn1c(=O)n(-c2ccccc2)c(=O)c2c3c(sc21)CCCC3)Nc1cccc(F)c1 returned SMN2 splice up -8% and FLuc counter -1%.
Cc1c(NC(=O)c2ccc(-c3ccc(F)cc3)o2)cccc1-c1nc2ncccc2o1 was read as SMN2 splice up -2% and FLuc counter inconclusive.

Screening results: PubChem BioAssay, National Center for Advancing Translational Sciences (NCATS)
